Measurements published in PubChem BioAssay AID1347426 (Functional Genomics Laboratory (NCATS/FGL), 2020).
The whole screen tested about 31,000 sequences, of which about 1,400 (4.5%) were called active.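 How the source made its calls: active means median seed-adjusted z-score above 1 or below -1; inactive means the rest.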 Only a selection was taken, and actives are over-represented in it overall.

Assay: Novel Modifiers of Survival Motor Neuron (SMN) Protein: Gene Identification via Genome-wide siRNA Screen;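 further: luminescence tracks full-length SMN protein made from the SMN2 reporter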
Settings: HEK293T SMN2-luciferase reporter, siRNA knockdown, 72 h; actives lie on both sides
How it was run: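 HEK293T cells stably carrying an SMN2 promoter/splicing cassette–luciferase reporter were reverse-transfected with 1 pmol siRNA per well (druggable-genome library, 3 siRNAs per gene) and grown 72 h at 37 °C. Luminescence, normalized to negative-control siRNA and log10-transformed, was scored as MAD.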
For GCUUUAGAGUUCCAUAUGATT against PIK3CG, the median seed-adjusted z-score was 0.576 (inactive). For GAACUAAUCAGGAAGCUUATT against DHX40, the median seed-adjusted z-score was -0.75 (inactive). In the case of CUAUCGACAUCAAGAGUUUTT against PSPC1, the median seed-adjusted z-score is reported as 0.0612 (inactive). In the case of CAAGCUCCAUUUUGAAUCATT against SRR, the median seed-adjusted z-score is reported as -0.256 (inactive). In the case of GAAGGUUGAUUAUCGUAAATT against BCMO1, the median seed-adjusted z-score is reported as 0.53 (inactive). In the case of GGCUGAUUACGUUCGGGAATT against MYL2, the median seed-adjusted z-score is reported as -0.0369 (inactive). For CAACUGUUCCUGUAUUGAATT against SLCO4C1, the median seed-adjusted z-score was -0.116 (inactive). For GGUGUUUGAUAUACAGAGGTT against RABL2A, the median seed-adjusted z-score was 0.794 (inactive). In the case of GCAUGUUGGUUCACUAUGATT against TPST1, the median seed-adjusted z-score is reported as -0.00547 (inactive). With CCCUUACUACAACUACAAATT against ZBTB38 the median seed-adjusted z-score was 0.448 (inactive). For GAGAUGAACGUGUAAAGAATT against CIR, the median seed-adjusted z-score was -0.197 (inactive). With CAAUACGAUUGGGACAUUATT against UXS1 the median seed-adjusted z-score was 0.25 (inactive). For AGUGUACAAUCGAUAAAAATT against ESR2, the median seed-adjusted z-score was -1.1 (active). For GGAGAGCAAUACAUCAUCATT against GLRX2, the median seed-adjusted z-score was -0.244 (inactive). With GGUUUGGAAUGUUCGAGUUTT against SLC25A1 the median seed-adjusted z-score was 0.252 (inactive). With CCACCCUAGUUAGACAUCATT against ZNF419 the median seed-adjusted z-score was 0.0405 (inactive). In the case of ACGACUGCCUGGUCUUAAATT against ADAP2, the median seed-adjusted z-score is reported as -1.1 (active). In the case of GGAUCUCAUGCACAUCUCATT against PLA2G6, the median seed-adjusted z-score is reported as -0.123 (inactive). With GAGUGAGAGCUGUAGAAAATT against CREB3 the median seed-adjusted z-score was 0.0509 (inactive). With GGUGACCGGUUACUUGGGATT against FFAR1 the median seed-adjusted z-score was 0.248 (inactive). In the case of GCCUCACCGUCUAUGUACATT against CD200, the median seed-adjusted z-score is reported as -0.0135 (inactive). With GCAGAAUACCUGUUUCAAATT against TERF1 the median seed-adjusted z-score was 0.0114 (inactive). For GGUUGGUGUUCGAUGAGUATT against ANXA6, the median seed-adjusted z-score was -1.01 (active). In the case of UCACGCUCCUGGACCAUUUTT against SLC6A3, the median seed-adjusted z-score is reported as 0.457 (inactive). In the case of ACAAGAACCCUGACAAUAATT against DNAJB8, the median seed-adjusted z-score is reported as -1.09 (active). With AGAUCGACUUGAUCGUGCATT against CDK10 the median seed-adjusted z-score was 0.327 (inactive). With CCUGAUGUCUUAUCUCAGATT against ZNF398 the median seed-adjusted z-score was 0.119 (inactive). In the case of GGACUGAUCAUGAACCUCUTT against CPEB3, the median seed-adjusted z-score is reported as 0.086 (inactive). With CCGAGAGUAUGUCGACUUATT against CBFB the median seed-adjusted z-score was -0.0379 (inactive). In the case of CGUAUAGUCAAAGCUCAAATT against ZNF24, the median seed-adjusted z-score is reported as 0.388 (inactive). With CCAAAUUCCGCUCUCAUGATT against SFRS9 the median seed-adjusted z-score was -0.144 (inactive). For CGUCAUCACCCUCAACUAUTT against NLGN3, the median seed-adjusted z-score was -0.0279 (inactive). With GCCUCUCACAUCUAUGGUATT against ITIH4 the median seed-adjusted z-score was 0.64 (inactive). In the case of GGAUCGAGUUUGAUAACGATT against ITGA6, the median seed-adjusted z-score is reported as -0.224 (inactive). In the case of GCCCAUCGUGCUUAAAGAATT against RASA3, the median seed-adjusted z-score is reported as 0.0056 (inactive). In the case of GGGCAGUUGAUGAACGAAUTT against COG2, the median seed-adjusted z-score is reported as 0.791 (inactive). In the case of CAGAUUACGUGGAACAGGATT against EFTUD2, the median seed-adjusted z-score is reported as -1.25 (active). With GCGAAUUCAUAAGUCCAUUTT against MTMR9 the median seed-adjusted z-score was 0.133 (inactive). In the case of GGAACAGCUUAAGAUUGAATT against GNG3, the median seed-adjusted z-score is reported as -0.186 (inactive). For CCGCUUGACUAUGAGCUCATT against TTC7A, the median seed-adjusted z-score was -0.303 (inactive). In the case of GACUACGCCUUGAAGCUAATT against TAF6, the median seed-adjusted z-score is reported as -1.36 (active). In the case of GUGAAGAUGUGGUCCUGAATT against PTK2B, the median seed-adjusted z-score is reported as 1.71 (active). In the case of GAUUCGUUCUUCUACAACUTT against PSMD2, the median seed-adjusted z-score is reported as -1.44 (active). In the case of CUGUACAACGUCAACCUCATT against SCNN1D, the median seed-adjusted z-score is reported as -1.8 (active). With GAGGUUUUCCAGACGGUGATT against EHD3 the median seed-adjusted z-score was 0.569 (inactive). In the case of GAUGAUACCAGGCAUAUAATT against USP15, the median seed-adjusted z-score is reported as -0.405 (inactive). For CAGUGAGAGUUUCAUCUUUTT against PKD1L2, the median seed-adjusted z-score was -1.17 (active). In the case of AGCAGGAUAUGAUCCGGAATT against SEC14L4, the median seed-adjusted z-score is reported as -0.714 (inactive). With GAUGCGCACUCAGUCCUUATT against MLLT4 the median seed-adjusted z-score was -0.0762 (inactive). For GGGAUAAAUUUGACGUGGATT against SPAG1, the median seed-adjusted z-score was 0.413 (inactive). In the case of CAGACAGUAUGUUCGAAGATT against PPAT, the median seed-adjusted z-score is reported as -1.51 (active). In the case of AGAGCUCACUCGUCCCAAUTT against CXCL16, the median seed-adjusted z-score is reported as 0.201 (inactive). For GCAUAUCUUCUAACUUGCATT against EVI1, the median seed-adjusted z-score was 0 (inactive). For CCAUCCUGAUAAGAACCCATT against DNAJA1, the median seed-adjusted z-score was -0.00548 (inactive). In the case of GGUUGAAGCUUACUCCGGATT against DHX9, the median seed-adjusted z-score is reported as -0.687 (inactive). In the case of GUAUCAUGGAUGGAAAAGATT against ASRGL1, the median seed-adjusted z-score is reported as 0 (inactive). In the case of CCUCCCAUCUUAUUAUCCATT against ZNF572, the median seed-adjusted z-score is reported as 0.237 (inactive). With GCAUAACUGUAGACUACAATT against ADAM32 the median seed-adjusted z-score was 1.75 (active). With GCAAACAAGUGAUAGUGAUTT against RBM11 the median seed-adjusted z-score was -0.0341 (inactive). In the case of CAGAUACUUUAGGACUCAATT against UGT2B4, the median seed-adjusted z-score is reported as 0.0707 (inactive). In the case of CCAUCGGCAUCACCUUCUATT against SLC35C2, the median seed-adjusted z-score is reported as -0.483 (inactive). For GCUUGUCUUUCAACCCGAUTT against PARP4, the median seed-adjusted z-score was -0.226 (inactive). For GCCGUUUGACCAUACAUUATT against SNTB1, the median seed-adjusted z-score was 0.488 (inactive). In the case of CAAAAUACAGAGUUUCUUUTT against RILP, the median seed-adjusted z-score is reported as 0.503 (inactive). For CCAAUGCUGUGACUUUCGATT against KIFC3, the median seed-adjusted z-score was 0.54 (inactive). In the case of CCAAAAUGUUUCAUCCAAATT against UBE2B, the median seed-adjusted z-score is reported as 0.333 (inactive). For GGGUAUGAGAUAUGCGGUATT against TYW1, the median seed-adjusted z-score was 0.201 (inactive). With GCCUGUCCUUCUCCAUUGATT against ISX the median seed-adjusted z-score was 1.99 (active). In the case of AGAUAACAGCAUGGAUUUATT against MMD, the median seed-adjusted z-score is reported as 0.193 (inactive).
